± gives the standard deviation of the averaged measurements.
Columns and labels:
[1] = system: 6.0 (DMSO control at this site: 1-bp insertion 0.296, MH deletion 0.491, edited 0.076) ACGATTGGCCCCCACAAAGCGGACCAGCCAGCGTGCTAGGGAATAAGGCCAACTTGCACCC; experiment: fraction of edited reads among all mapped reads; higher = more Cas9 editing; conditions: mESC; 2uM; 72 h treatment, harvest day 5
[2] = system: 6.0 (DMSO control at this site: 1-bp insertion 0.296, MH deletion 0.491, edited 0.076) ACGATTGGCCCCCACAAAGCGGACCAGCCAGCGTGCTAGGGAATAAGGCCAACTTGCACCC; experiment: fraction of microhomology deletions among edited reads; higher = more MH deletions; conditions: mESC; 2uM; 72 h treatment, harvest day 5
[3] = system: 6.0 (DMSO control at this site: 1-bp insertion 0.296, MH deletion 0.491, edited 0.076) ACGATTGGCCCCCACAAAGCGGACCAGCCAGCGTGCTAGGGAATAAGGCCAACTTGCACCC; experiment: fraction of 1-bp insertions among edited reads; higher = more 1-bp insertion outcomes; conditions: mESC; 2uM; 72 h treatment, harvest day 5
[4] = system: mESC LDLR-Dup GFP reporter (SpCas9 MH-deletion repair); experiment: fraction of GFP+ cells relative to DMSO control (fold change); higher = more MH-deletion repair to in-frame LDLR (or more editing); conditions: 2 µM; 7 days post-transfection

Structure (SMILES): CCN1CCN(CC(=O)Nc2ccc(-c3cccc4c(=O)cc(N5CCOCC5)oc34)c3sc4ccccc4c23)CC1
- fraction of edited reads among all mapped reads [1]: 0.0396
- fraction of microhomology deletions among edited reads [2]: 0.588
- fraction of 1-bp insertions among edited reads [3]: 0.0821
- fraction of GFP+ cells [4]: 1.08 ± 0.16

Structure (SMILES): CO[C@H]1/C=C/O[C@@]2(C)Oc3c(C)c(O)c4c(O)c(c(/C=N/N5CCN(C6CCCC6)CC5)c(O)c4c3C2=O)NC(=O)/C(C)=C\C=C\[C@H](C)[C@H](O)[C@@H](C)[C@@H](O)[C@@H](C)[C@H](OC(C)=O)[C@@H]1C [Rifapentine]
- fraction of edited reads among all mapped reads [1]: 0.14
- fraction of microhomology deletions among edited reads [2]: 0.538
- fraction of 1-bp insertions among edited reads [3]: 0.258
- fraction of GFP+ cells [4]: 3.03 ± 0.37

Structure (SMILES): S=c1[nH]cnc2nc[nH]c12 [Mercaptopurine (6-MP)]
- fraction of edited reads among all mapped reads [1]: 0.0919
- fraction of microhomology deletions among edited reads [2]: 0.519
- fraction of 1-bp insertions among edited reads [3]: 0.285
- fraction of GFP+ cells [4]: 2.22 ± 1.1

Structure (SMILES): Cc1ccc(C(=O)NCCCCCC(=O)Nc2ccccc2N)cc1
- fraction of edited reads among all mapped reads [1]: 0.0825
- fraction of 1-bp insertions among edited reads [3]: 0.292
- fraction of GFP+ cells [4]: 1.26 ± 0.13

Structure (SMILES): Nc1nc2[nH]cc(CCc3ccc(C(=O)N[C@@H](CCC(=O)O)C(=O)O)cc3)c2c(=O)[nH]1 [Pemetrexed Disodium Hydrate]
- fraction of GFP+ cells [4]: 1.69 ± 0.34

Structure (SMILES): O=c1[nH]c(=O)n(C2CCCO2)cc1F (stereo unspecified)
- fraction of GFP+ cells [4]: 1.06 ± 0.28

Structure (SMILES): O=c1cc(N2CCOCC2)oc2c(-c3ccc4c(c3)OCCO4)csc12
- fraction of edited reads among all mapped reads [1]: 0.0488
- fraction of microhomology deletions among edited reads [2]: 0.568
- fraction of 1-bp insertions among edited reads [3]: 0.201
- fraction of GFP+ cells [4]: 0.48 ± 0.029

From the supplement of paper PMC8387472
